Screens (PubChem BioAssay)
MITF inh: MITF inhibitors, primary screen, biochemical, AlphaScreen, human | 0.91% of 650,000 active | AlphaScreen MITF homodimerization, bead proximity signal | Microphthalmia-associated transcription factor (Homo sapiens), O75030 | inhibition, % at 2.6 µM | AID 1259374, 2018; in the data active = inhibition above about 50%;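 also: 0% = vehicle wells with protein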
FBW7 activator: FBW7 E3 ligase activators, primary screen, biochemical, AlphaScreen, human | AlphaScreen FBW7–phospho-cyclin E peptide binding, activator screen | normalized activity (activation), % at 26.1 µM | 0.13% of 650,000 active | F-box/WD repeat-containing protein 7 (Homo sapiens), Q969H0; in the data active = normalized activity above about 1.9%;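 also: purified mutant Fbw7 with reduced substrate affinity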
TEAD-YAP inh: TEAD-YAP interaction inhibition, primary screen, TEAD-YAP interaction inhibitor project, luminescence, HEK-TIYL cells. TEAD-Gal4/YAP UAS-luciferase luminescence. inhibition, % at 9.12 µM. AID 1259422, 2018. 1.4% of 640,000 active; in the data active = inhibition above about 32%;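 also: 0% = median of test compound wells and 100% = reference inhibitor wells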
GPR151 activ: activators of human GPR151, primary screen, cell-based, PathHunter beta-arrestin, luminescence. PathHunter beta-arrestin GPR151 cells. activation, % at 11.2 µM. 1% of 650,000 active. AID 1508602, 2020; in the data active = activation above about 4.9%;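 also: 0% = median of compound wells and 100% = cells with positive control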
GPR151 conf act: GPR151 activators, triplicate retest, confirmation, cell-based, PathHunter beta-arrestin, luminescence. shares compounds with GPR151 activ. GPR151 PathHunter beta-arrestin cells, 90 min; % of EA-reagent control over plate median. activation, % at 11.2 µM. 6,700 tested, under 10 active. AID 1508609, 2020;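 active = mean percent activation across replicates above the confirmation screen cutoff of 4.91%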
GPR119 counter: GPR119 activators in beta-arrestin cells, counter-screen for GPR151 activator project, cell-based, PathHunter beta-arrestin, luminescence, triplicate; shares compounds with GPR151 activ; 90 min; 0 = compound-well median, 100 = enzyme-acceptor control; activation, % at 11.2 µM; 0.3% of 6,700 active; AID 1508611, 2020;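 active = mean percent activation in the counterscreen above 29.09%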;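 also: counterscreen on off-target GPR119 to flag nonselective hits from the GPR151 activator screen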
Target sequence (Q8TDV5 whole entry, looked up): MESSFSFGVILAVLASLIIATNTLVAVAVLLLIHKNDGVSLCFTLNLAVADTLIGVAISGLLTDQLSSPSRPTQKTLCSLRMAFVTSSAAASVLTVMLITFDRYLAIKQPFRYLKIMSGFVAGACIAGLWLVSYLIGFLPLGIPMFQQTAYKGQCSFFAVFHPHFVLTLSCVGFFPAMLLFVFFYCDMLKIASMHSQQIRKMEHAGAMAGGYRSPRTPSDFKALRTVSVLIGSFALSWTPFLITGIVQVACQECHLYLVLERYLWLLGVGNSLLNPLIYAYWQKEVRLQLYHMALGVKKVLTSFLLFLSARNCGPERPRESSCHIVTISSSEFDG
The depositor's hits bear a star; · = no result given. Rows were chosen to be rich in hits. Some 3.4% of all compounds tested hit in one or more screens of this group.

SMILES	MITF inh	FBW7 activator	TEAD-YAP inh	GPR151 activ	GPR151 conf act	GPR119 counter
CCOC(=O)c1c(C)n(C)c2ccc(OCC#N)cc12	14	0	11	7.1*	0	0
CC(C)OCCCNC(=O)CN(c1cccc([N+](=O)[O-])c1)S(C)(=O)=O	-15	0	-5	1	·	·
COc1ccc(CCn2c(SCC(=O)NCCc3ccccc3)nc3ccsc3c2=O)cc1OC	-3	0	5	0	·	·
COC(=O)C1=C(C)NC(=S)NC1c1ccc(-c2ccc(C#N)cc2)o1 (configuration not stated)	19	0	1	3	·	·
O=C(Cc1ccccc1)Nc1cccc(-c2nnc(-c3cccc(NC(=O)Cc4ccccc4)c3)o2)c1	-8	0	-5	1	·	·
COC(=O)CSc1nnc(COc2ccccc2OC)n1C	2	0	-5	5.3*	1	4
COc1ccc(-c2nnc3ccc(SCc4ccc(F)cc4)nn23)cc1OC	-9	0	4	4	·	·
CCCC(=O)Nc1ccc(NC(=O)c2cnccn2)cn1	-8	1	-9	8.0*	-1	-6
O=C(NCc1ccccc1)c1nnc(Cc2cccc(Cl)c2)o1	-2	0	-5	0	·	·
CN1CCN(Cc2c(O)ccc3c(=O)c(Oc4ccc(-c5ccccc5)cc4)c(C(F)(F)F)oc23)CC1	13	0	-3	-1	·	·
CCOC(=O)COc1ccc(/C=C2/SC(=S)N(C)C2=O)cc1OCC	10	0	3	1	·	·
CC(C)C(=O)N=C1SC2CS(=O)(=O)CC2N1c1cccc(C(F)(F)F)c1 (configuration not stated)	-6	0	5	7.5*	1	-12
COc1ccc(NC(=O)CN2C(=O)CC(c3ccccc3)Sc3ccccc32)cc1OC (configuration not stated)	-4	1	1	7.4*	1	-3
CCOC(=O)c1c(NC(=O)c2nc(S(C)(=O)=O)ncc2Cl)sc(C)c1C	-1	1	8	-3	·	·
Cc1ccc(-c2nnc(N)s2)cc1C	1	0	-33	5.6*	-1	1
CCOc1ccccc1N(CC(=O)Nc1ccccc1OC)S(C)(=O)=O	0	0	-3	8.9*	0	-9
CC(=O)N(c1cccc2ccccc12)C1C=CS(=O)(=O)C1 (configuration not stated)	-10	0	-2	4.9*	0	-7
COc1cccc(/C=C2\N=C(c3ccc(F)cc3)OC2=O)c1	-71	0	2	0	·	·
CCOC(=O)C1CCCN(CCC(C)c2ccccc2)C1 (configuration not stated)	34	0	1	8.1*	0	-5
CCC(Sc1nc2ccccc2c2nc(C)nn12)C(=O)NCc1ccco1 (configuration not stated)	11	0	2	8.7*	0	11
Cc1cnc(NCCCN2CCCC2=O)nc1NCCCN1CCCC1=O	10	0	4	6.8*	0	-2
O=C(CN1CCC(N2CCCCC2)CC1)N(c1ccccc1)c1ccc(O)cc1	9	0	-3	0	·	·
CCOC(=O)C1(CC2CCCCO2)CCN(C(=O)CSc2ncccn2)CC1 (configuration not stated)	-3	0	4	4.9*	0	5
CCCC1(C2CCN(Cc3ccc(O)cc3)CC2)NC(=O)N(CC2CCCO2)C1=O (configuration not stated)	4	0	3	6.0*	0	2
COc1cc(C(=O)Nc2cc(=O)n(C)c(=O)n2C)cc(OC)c1OC	-5	0	-2	5.7*	0	0
SMILES	MITF inh	FBW7 activator	TEAD-YAP inh	GPR151 activ	GPR151 conf act	GPR119 counter
O=C(CSc1nnc(CNC(=O)c2ccccc2)o1)NCc1ccco1	8	0	2	7.8*	1	4
CC1=C(C(=O)OCc2ccccc2)C(c2cn(-c3ccccc3)nc2-c2ccc(Cl)cc2)C(C(=O)OCc2ccccc2)=C(C)N1	29	1	-6	-2	·	·
Cc1ccc(C(=O)NCCNS(=O)(=O)c2ccc(C)cc2)cc1	-6	0	-8	-1	·	·
CCN(C(=O)COC(=O)c1cc(=O)c2ccccc2o1)C1CCS(=O)(=O)C1 (configuration not stated)	26	0	0	-2	·	·
Cc1ccc(-n2ncc3c(SCC(=O)NC(C)C)ncnc32)c(C)c1	2	0	0	1	·	·
CCOC(=O)c1c(NC(=O)c2cc3cc(Cl)ccc3oc2=O)sc(C(C)=O)c1C	1	0	6	8.1*	-1	-15
CCN(CC)C(=O)c1sc(N)c(C(=O)OC(C)C)c1C	12	0	0	16*	0	3
C[C@@H](Cn1nnc2ccccc21)NC(=O)c1cc(=O)c2ccccc2o1	4	0	8	2	·	·
Clc1cc(Br)ccc1OCCCn1ccnc1	43	0	4	0	·	·
CCC(C)(C)NC(=O)C(c1ccccc1F)N(C(=O)Cn1nnc2ccccc21)C1CC1 (configuration not stated)	0	0	14	1	·	·
CCOC(=O)C1=C(C)N=c2s/c(=C\c3ccc(-c4ccc(Cl)cc4)o3)c(=O)n2C1c1ccc2c(c1)OCO2 (configuration not stated)	-3	0	-7	-1	·	·
Clc1ccc(-c2cn3c4ccccc4nc3n2CCNC2CCCCC2)cc1	3	1	-4	1	·	·
COc1ccc(-c2cc(=O)oc3cc(O)c(Cl)cc23)cc1	-5	0	20	1	·	·
CC(C)(C)n1nnnc1C(c1ccccc1)N1CCc2ccccc2C1 (configuration not stated)	-7	0	2	0	·	·
OC(COc1ccccc1CN1CCCC1)CN1CCc2ccccc2C1 (configuration not stated)	-8	0	6	8.9*	0	-4
